Bioassay records: PubChem BioAssay, The Scripps Research Institute Molecular Screening Center
This is a sample that favours compounds with a hit; in the whole collection about 2.6% have one here.
PAD4 FP inh: blocks human protein arginine deiminase 4; AID 485272; inhibition, % at 6.36 µM; recombinant PAD4, RCA probe fluorescence polarization; 0.41% of 330,000 active;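 active = percent inhibition above a cutoff equal to the mean of all tested compounds plus 3 SD, cut at about 15% in these data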
SIAE inh: human SIAE inhibition, primary screen. Q9HAT2. 0.69% of 370,000 active. inhibition, % at 9.66 µM. SIAE FP-Rh probe binding, fluorescence polarization;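 active = inhibition above a cutoff: mean of compounds within the control limits plus 3 SD of those, cut at about 17% in these data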
PME-1 primary: blocks human protein phosphatase methylesterase 1; Q9Y570; recombinant PME-1, FP-Rh probe fluorescence polarization; inhibition, % at 5.9 µM; 0.53% of 320,000 active; AID 2130;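 active = inhibition above the campaign mean of all compounds plus 3 SD, cut at about 26% in these data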;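 also: competitive labeling of PME-1 active site by serine hydrolase directed probe; inhibitors block probe labeling so polarization falls and inhibition rises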
Target sequence (Q9Y570 whole entry, looked up): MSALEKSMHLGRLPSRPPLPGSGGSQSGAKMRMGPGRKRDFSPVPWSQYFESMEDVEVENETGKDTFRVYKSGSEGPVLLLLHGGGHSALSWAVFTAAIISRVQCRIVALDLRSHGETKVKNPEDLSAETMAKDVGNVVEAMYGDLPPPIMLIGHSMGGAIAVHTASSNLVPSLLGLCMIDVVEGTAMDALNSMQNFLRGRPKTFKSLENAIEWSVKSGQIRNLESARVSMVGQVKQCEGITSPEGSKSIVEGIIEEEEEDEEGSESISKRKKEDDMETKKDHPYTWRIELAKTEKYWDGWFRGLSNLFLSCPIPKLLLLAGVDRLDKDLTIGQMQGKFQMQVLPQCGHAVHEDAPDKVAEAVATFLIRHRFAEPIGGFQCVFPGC
TCR CD3 inh: blocks the human TCR-CD3 interaction; TAMRA-labeled TCR probe fluorescence, biochemical; inhibition, % at 9.4 µM; 0.37% of 360,000 active;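 also: recombinant mutant TCR 2C K166C tagged with TAMRA read by polarization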
Fam108B counter: blocks mouse Fam108B hydrolase in RBBP9 counter-screen. recombinant Fam108B, FP-Rh probe fluorescence polarization. inhibition, % at 9.51 µM. 0.33% of 300,000 active. AID 1947;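 active = inhibition above the screen mean inhibition plus 3 SD, computed separately per campaign, cut at about 18% in these data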;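 also: inhibitors lower polarization as less probe binds the enzyme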
PRMT1 inh: inhibitors of human PRMT1; recombinant PRMT1, activity-based probe fluorescence polarization; Q99873; inhibition, % at 2.79 µM; AID 652257; 1.3% of 370,000 active;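 active = inhibition above about 21% made by adding two undisclosed values, limit read from the data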
BSA TAMRA ctr: BSA probe counter-screen for TCR-CD3 inhibitors | inhibition, % at 9.4 µM | TAMRA-labeled BSA probe fluorescence counterscreen | shares compounds with TCR CD3 inh | 10% of 1,200 active; in the data active = inhibition above about 23%
TCR-CD3 conf: TCR-CD3 interaction inhibition, confirmation. shares compounds with TCR CD3 inh. TAMRA-labeled TCR probe fluorescence binding assay. inhibition, % at 9.4 µM. 48% of 1,200 active. AID 652036
Of the large screens only hits and unclear results are named; the others gave an inactive call (follow-up assays come after a bar, where shown). Rule as the data show it, unless noted: active = inhibition above about 19%; inactive = the rest.

OCCCn1c(-c2ccccc2)csc1=Nc1ccccc1	none
CCCCCCCCN1C(=O)[C@@H](CC(=O)N2CCN(C(=O)C3CC3)CC2)C[C@@]2(C(=O)OC)C1=C[C@H](C(C)C)O[C@@H]2C1CC1	none (no result: PAD4 FP inh, PME-1 primary, TCR CD3 inh, Fam108B counter)
CCC(CC)C(=O)NCc1ccc2c(c1)cc(C)n2C	none
COc1ccc(C(=O)/C=C2\C(=O)Nc3ccc(Br)cc32)cc1	none (no result: PAD4 FP inh, PME-1 primary, Fam108B counter)
Cc1ccc(Cc2c(-c3cccc(Br)c3)nc3ccc(C)cn23)cc1	TCR CD3 inh 77 (no result: PAD4 FP inh, PME-1 primary, Fam108B counter) | BSA TAMRA ctr inactive | TCR-CD3 conf inactive
NC(=O)c1ccccc1Nc1nc2nc3ccccc3c(=O)n2cc1Br	none (no result: SIAE inh, TCR CD3 inh, PRMT1 inh)
CCc1c(C(=O)C(C)O)c2n3c1CCC[C@@H]3CC2 (stereo not given in full)	none (no result: PAD4 FP inh, PME-1 primary, TCR CD3 inh, Fam108B counter)
O=S(=O)(c1ccc2nc(-c3ccccc3)[nH]c2c1)N1CCN(c2ccc(Cl)cc2)CC1	TCR CD3 inh 38 | BSA TAMRA ctr inactive | TCR-CD3 conf inactive
COc1ccc(N2C(=O)C3CCCN3C2=S)cc1 (stereo not given)	TCR CD3 inh 20 | BSA TAMRA ctr inactive | TCR-CD3 conf inactive
Cc1ccc2c(CC(=O)NNC(=O)c3ccccc3O)coc2c1	TCR CD3 inh 20 | BSA TAMRA ctr inactive | TCR-CD3 conf 21
Cc1ccc(N=Cc2ccc(N(C)C)cc2)cc1	none
Cc1ccc(C(=O)CCC(=O)NNC(=O)c2ccccc2O)cc1	TCR CD3 inh 21 (no result: Fam108B counter) | BSA TAMRA ctr inactive | TCR-CD3 conf 23
Cc1cc(C(=O)N/N=C/c2cc(Cl)cc([N+](=O)[O-])c2O)n[nH]1	TCR CD3 inh 28 | BSA TAMRA ctr inactive | TCR-CD3 conf 34
C/C(=N\NC(=O)c1nnn(-c2nonc2N)c1-c1ccccc1)c1ccccc1O	TCR CD3 inh 49 | BSA TAMRA ctr inactive | TCR-CD3 conf 30
Cc1cc(C)c(-c2cc(NC(=O)COC(=O)c3ccc(NC(=O)CC#N)cc3)n(-c3ccccc3)n2)cc1C	TCR CD3 inh 61 | BSA TAMRA ctr inactive | TCR-CD3 conf 43
O=C1CC(c2ccc(O)c(O)c2)Oc2c1ccc(O)c2O (stereo not given)	TCR CD3 inh 28, PRMT1 inh 37 | BSA TAMRA ctr inactive | TCR-CD3 conf 33
C[C@@H]1O[C@@H](Oc2c(-c3ccc(O)c(O)c3)oc3cc(O)cc(O)c3c2=O)[C@H](O)[C@H](O)[C@H]1O	none (no result: PME-1 primary, Fam108B counter)
CCN(CC(=O)Nc1c(F)cccc1F)C(=O)/C=C/c1ccc2ccccc2n1	TCR CD3 inh 30 | BSA TAMRA ctr inactive | TCR-CD3 conf 34
N#Cc1ccc(NC(=O)OC2CC3CC2[C@H]2CCCCN2[C@H]3Cc2ccccc2)cc1 (stereo not given in full)	none (no result: PAD4 FP inh, PME-1 primary, TCR CD3 inh, Fam108B counter)
O=C(CNC(=O)c1ccc(Br)o1)NNC(=O)c1ccccc1O	TCR CD3 inh 35 | BSA TAMRA ctr inactive | TCR-CD3 conf 32
Cc1ccc(S(=O)(=O)CCC(=O)c2ccc(F)cc2)cc1	none
O=C1CNC(=S)N1CCc1ccc(O)c(O)c1	TCR CD3 inh 31 | BSA TAMRA ctr inactive | TCR-CD3 conf 27
O=C(CCNC(=O)c1ccccc1Cl)NNC(=O)c1ccccc1O	TCR CD3 inh 23 | BSA TAMRA ctr inactive | TCR-CD3 conf inactive
CC(C)CNc1ccc2c(c1)OC[C@@H](CC(C)C)NS2(=O)=O	none (no result: PAD4 FP inh, PME-1 primary, TCR CD3 inh, Fam108B counter)
Cc1cccc(CNC(=S)OCCN2CCCC23CCC(c2ccccc2)CC3)c1 (stereo not given)	none (no result: PAD4 FP inh, PME-1 primary, TCR CD3 inh, Fam108B counter)
O=C(CSc1nc2ccccc2c(=O)n1-c1ccc(F)c(Cl)c1)Nc1cccc(S(=O)(=O)N2CCOCC2)c1	TCR CD3 inh 22 | BSA TAMRA ctr inactive | TCR-CD3 conf 19
N#CCC(=O)Nc1ccc(C(=O)OCC(=O)NC2CCCc3ccccc32)cc1 (stereo not given)	TCR CD3 inh 20 (no result: PME-1 primary, Fam108B counter) | BSA TAMRA ctr inactive | TCR-CD3 conf inactive
Cc1ccc(CN(C)C(=O)c2cccc(S(=O)(=O)N3CCCC3)c2)o1	none (no result: PME-1 primary, Fam108B counter)
COc1ccc(/C=N/NC(=O)Cn2nnc3ccccc32)cc1OC	none
Nc1c(C(=O)Nc2ccc(Cl)c(C(=O)O)c2)sc2nc3c(cc12)CCCC3	none
N#CCC(=O)Nc1ccc(C(=O)OCC(=O)Nc2cccc(C(F)(F)F)c2)cc1	TCR CD3 inh 35 | BSA TAMRA ctr inactive | TCR-CD3 conf inactive
Cc1ccc2nc(-c3cccc(Br)c3)c(Cc3ccccc3)n2c1	TCR CD3 inh 114 (no result: PAD4 FP inh, PME-1 primary, Fam108B counter) | BSA TAMRA ctr inactive | TCR-CD3 conf inactive
